Data as given in ChEMBL document CHEMBL1961873, “Compounds: GSK PKIS; Assays: Nanosyn kinase panel” (2012).

Key:
[1] = target: Mitogen-activated protein kinase 3 (Homo sapiens) (UniProt P27361); conditions: at 1 µM;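 further: values are mean percent inhibition of MAPK3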
[2] = target: SRSF protein kinase 3 (Homo sapiens) (UniProt Q9UPE1); conditions: at 0.1 µM
[3] = target: SRSF protein kinase 3 (Homo sapiens) (UniProt Q9UPE1); conditions: at 1 µM
[4] = target: Mitogen-activated protein kinase 11 (Homo sapiens) (UniProt Q15759); conditions: at 0.1 µM
Chain of Mitogen-activated protein kinase 11 (Homo sapiens) (Q15759 whole entry): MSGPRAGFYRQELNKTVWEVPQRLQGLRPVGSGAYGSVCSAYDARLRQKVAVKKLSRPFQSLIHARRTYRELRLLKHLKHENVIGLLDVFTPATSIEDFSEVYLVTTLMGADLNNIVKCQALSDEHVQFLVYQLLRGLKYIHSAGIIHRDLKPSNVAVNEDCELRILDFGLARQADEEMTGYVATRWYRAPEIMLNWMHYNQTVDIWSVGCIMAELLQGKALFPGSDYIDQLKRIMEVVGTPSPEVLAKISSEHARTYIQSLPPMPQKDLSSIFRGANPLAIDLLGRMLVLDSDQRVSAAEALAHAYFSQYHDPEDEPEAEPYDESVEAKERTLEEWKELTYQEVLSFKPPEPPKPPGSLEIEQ

[5] = target: Mitogen-activated protein kinase 11 (Homo sapiens) (UniProt Q15759); conditions: at 1 µM
[6] = target: T1, Mitogen-activated protein kinase 13 (Homo sapiens) (UniProt O15264); conditions: at 0.1 µM
T1 sequence (whole entry): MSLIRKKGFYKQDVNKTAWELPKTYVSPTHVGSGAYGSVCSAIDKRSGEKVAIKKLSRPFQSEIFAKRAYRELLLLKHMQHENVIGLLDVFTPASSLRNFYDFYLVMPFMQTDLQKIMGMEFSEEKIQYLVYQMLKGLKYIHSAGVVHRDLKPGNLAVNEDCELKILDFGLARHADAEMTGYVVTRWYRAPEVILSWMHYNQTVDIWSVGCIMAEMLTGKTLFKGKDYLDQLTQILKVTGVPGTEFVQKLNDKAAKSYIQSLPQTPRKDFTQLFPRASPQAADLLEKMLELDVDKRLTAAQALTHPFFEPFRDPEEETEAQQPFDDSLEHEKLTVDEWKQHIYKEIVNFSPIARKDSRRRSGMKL

[7] = target: T1, Mitogen-activated protein kinase 13 (Homo sapiens); conditions: at 1 µM
[8] = target: T2, Mitogen-activated protein kinase 12 (Homo sapiens) (UniProt P53778); conditions: at 0.1 µM
T2 sequence (whole entry): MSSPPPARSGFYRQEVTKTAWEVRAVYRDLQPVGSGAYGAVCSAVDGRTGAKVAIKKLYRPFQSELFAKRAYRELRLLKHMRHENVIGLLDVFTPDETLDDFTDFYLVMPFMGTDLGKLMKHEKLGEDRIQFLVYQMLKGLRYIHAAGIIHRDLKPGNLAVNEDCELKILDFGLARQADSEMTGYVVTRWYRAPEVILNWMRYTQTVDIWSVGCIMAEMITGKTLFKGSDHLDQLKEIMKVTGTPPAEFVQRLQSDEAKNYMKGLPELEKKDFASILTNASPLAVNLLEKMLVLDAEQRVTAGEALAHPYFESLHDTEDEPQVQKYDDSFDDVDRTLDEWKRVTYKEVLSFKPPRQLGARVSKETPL

[9] = target: T2, Mitogen-activated protein kinase 12 (Homo sapiens); conditions: at 1 µM
[10] = target: SRSF protein kinase 1 (Homo sapiens) (UniProt Q96SB4); conditions: at 0.1 µM
Chain of SRSF protein kinase 1 (Homo sapiens) (Q96SB4 whole entry, canonical isoform): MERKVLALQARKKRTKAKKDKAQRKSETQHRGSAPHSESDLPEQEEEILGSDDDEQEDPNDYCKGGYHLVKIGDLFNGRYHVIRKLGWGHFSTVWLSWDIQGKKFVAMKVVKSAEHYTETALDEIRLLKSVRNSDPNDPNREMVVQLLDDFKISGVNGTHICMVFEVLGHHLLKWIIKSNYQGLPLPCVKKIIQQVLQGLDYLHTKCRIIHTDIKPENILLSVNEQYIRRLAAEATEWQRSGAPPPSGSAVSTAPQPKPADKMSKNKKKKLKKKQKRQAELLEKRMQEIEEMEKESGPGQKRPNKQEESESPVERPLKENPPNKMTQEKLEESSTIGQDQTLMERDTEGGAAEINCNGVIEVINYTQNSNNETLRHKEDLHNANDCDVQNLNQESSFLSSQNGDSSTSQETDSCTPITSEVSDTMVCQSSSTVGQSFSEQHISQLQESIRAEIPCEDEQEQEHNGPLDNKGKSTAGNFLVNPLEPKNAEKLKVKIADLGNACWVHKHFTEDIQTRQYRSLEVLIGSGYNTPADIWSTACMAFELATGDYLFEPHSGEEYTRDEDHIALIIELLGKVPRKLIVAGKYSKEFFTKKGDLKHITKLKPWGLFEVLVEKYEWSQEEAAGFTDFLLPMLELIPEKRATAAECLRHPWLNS

[11] = target: SRSF protein kinase 1 (Homo sapiens) (UniProt Q96SB4); conditions: at 1 µM
[12] = target: Phosphatidylinositol 4,5-bisphosphate 3-kinase catalytic subunit alpha isoform (Homo sapiens) (UniProt P42336); conditions: at 0.1 µM
Chain of Phosphatidylinositol 4,5-bisphosphate 3-kinase catalytic subunit alpha isoform (Homo sapiens) (P42336 whole entry, canonical isoform): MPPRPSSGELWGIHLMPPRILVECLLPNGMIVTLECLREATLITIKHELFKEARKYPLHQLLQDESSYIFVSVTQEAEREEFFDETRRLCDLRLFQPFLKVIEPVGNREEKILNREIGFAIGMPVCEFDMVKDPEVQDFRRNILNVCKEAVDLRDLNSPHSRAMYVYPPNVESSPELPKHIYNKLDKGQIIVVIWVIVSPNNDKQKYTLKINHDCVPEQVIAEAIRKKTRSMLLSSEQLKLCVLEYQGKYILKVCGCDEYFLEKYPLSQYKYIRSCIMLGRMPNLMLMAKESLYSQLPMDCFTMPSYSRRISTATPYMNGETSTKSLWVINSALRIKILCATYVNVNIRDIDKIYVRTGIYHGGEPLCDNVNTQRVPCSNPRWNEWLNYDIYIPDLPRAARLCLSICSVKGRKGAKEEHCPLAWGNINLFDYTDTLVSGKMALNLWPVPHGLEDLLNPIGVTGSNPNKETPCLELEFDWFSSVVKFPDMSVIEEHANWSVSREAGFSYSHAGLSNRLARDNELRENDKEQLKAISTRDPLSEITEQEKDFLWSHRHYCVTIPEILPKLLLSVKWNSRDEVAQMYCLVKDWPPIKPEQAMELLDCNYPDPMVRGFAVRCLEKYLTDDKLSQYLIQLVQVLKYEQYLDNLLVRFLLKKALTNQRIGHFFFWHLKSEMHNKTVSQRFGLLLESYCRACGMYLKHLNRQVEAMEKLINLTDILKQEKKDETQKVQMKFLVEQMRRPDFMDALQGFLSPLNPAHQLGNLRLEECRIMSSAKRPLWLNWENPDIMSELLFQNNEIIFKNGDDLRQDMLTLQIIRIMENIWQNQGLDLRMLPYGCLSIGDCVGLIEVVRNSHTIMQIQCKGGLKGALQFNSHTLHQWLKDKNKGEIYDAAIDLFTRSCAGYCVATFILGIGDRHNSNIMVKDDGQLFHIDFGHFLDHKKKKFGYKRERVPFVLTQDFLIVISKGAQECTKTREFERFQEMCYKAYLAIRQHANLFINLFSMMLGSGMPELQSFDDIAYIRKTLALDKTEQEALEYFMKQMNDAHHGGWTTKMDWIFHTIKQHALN

[13] = target: Phosphatidylinositol 4,5-bisphosphate 3-kinase catalytic subunit alpha isoform (Homo sapiens) (UniProt P42336); conditions: at 1 µM
[14] = target: T3, Phosphatidylinositol 4,5-bisphosphate 3-kinase catalytic subunit delta isoform (Homo sapiens) (UniProt O00329); conditions: at 0.1 µM
T3 sequence (whole entry): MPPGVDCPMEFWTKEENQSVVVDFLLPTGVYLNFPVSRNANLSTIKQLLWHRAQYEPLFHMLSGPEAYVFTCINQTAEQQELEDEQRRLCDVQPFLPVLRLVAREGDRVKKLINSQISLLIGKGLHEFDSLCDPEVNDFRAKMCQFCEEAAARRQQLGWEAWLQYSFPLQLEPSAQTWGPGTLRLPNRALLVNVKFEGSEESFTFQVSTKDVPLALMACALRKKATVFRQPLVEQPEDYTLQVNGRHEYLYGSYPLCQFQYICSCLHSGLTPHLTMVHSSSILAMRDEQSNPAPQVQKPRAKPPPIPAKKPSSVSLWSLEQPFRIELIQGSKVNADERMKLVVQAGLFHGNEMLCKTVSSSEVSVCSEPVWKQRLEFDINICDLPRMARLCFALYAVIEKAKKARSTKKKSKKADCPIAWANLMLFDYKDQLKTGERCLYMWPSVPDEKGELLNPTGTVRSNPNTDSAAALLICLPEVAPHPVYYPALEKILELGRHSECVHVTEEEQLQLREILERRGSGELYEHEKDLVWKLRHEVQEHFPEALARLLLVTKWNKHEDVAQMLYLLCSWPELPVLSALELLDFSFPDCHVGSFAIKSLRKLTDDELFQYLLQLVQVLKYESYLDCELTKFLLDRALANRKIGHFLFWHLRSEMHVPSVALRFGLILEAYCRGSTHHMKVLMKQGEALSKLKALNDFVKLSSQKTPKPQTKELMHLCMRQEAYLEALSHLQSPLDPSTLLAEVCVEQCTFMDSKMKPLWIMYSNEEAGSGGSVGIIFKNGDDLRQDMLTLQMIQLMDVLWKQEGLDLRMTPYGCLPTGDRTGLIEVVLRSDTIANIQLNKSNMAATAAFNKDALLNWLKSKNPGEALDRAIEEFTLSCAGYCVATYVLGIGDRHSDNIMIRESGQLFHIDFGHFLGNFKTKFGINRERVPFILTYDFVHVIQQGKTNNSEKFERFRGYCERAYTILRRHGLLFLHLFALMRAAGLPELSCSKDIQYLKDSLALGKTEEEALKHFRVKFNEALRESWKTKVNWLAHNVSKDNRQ

[15] = target: T3, Phosphatidylinositol 4,5-bisphosphate 3-kinase catalytic subunit delta isoform (Homo sapiens); conditions: at 1 µM
[16] = target: Phosphatidylinositol 4-kinase beta (Homo sapiens) (UniProt Q9UBF8); conditions: at 0.1 µM
Chain of Phosphatidylinositol 4-kinase beta (Homo sapiens) (Q9UBF8 2-816 limits assumed): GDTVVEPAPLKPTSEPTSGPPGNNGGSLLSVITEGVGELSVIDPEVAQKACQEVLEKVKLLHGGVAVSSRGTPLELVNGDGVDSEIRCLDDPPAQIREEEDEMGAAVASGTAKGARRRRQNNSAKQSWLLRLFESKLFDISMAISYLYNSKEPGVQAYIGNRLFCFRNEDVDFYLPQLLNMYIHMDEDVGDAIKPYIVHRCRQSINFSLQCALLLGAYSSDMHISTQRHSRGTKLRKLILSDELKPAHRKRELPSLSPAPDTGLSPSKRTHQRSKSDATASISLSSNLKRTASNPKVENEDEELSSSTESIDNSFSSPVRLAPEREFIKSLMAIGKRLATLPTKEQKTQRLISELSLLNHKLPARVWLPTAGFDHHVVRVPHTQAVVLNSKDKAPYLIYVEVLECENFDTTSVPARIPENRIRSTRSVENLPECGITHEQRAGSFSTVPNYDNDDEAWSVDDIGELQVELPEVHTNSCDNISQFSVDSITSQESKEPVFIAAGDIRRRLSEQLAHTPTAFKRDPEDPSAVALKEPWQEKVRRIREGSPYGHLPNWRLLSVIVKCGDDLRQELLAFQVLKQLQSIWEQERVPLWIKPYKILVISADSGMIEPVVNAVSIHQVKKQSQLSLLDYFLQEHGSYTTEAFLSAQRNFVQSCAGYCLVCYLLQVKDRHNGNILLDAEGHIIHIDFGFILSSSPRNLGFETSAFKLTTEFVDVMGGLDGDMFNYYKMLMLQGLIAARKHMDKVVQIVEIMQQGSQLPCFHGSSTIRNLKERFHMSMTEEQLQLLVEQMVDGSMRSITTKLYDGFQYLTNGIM

[17] = target: Phosphatidylinositol 4-kinase beta (Homo sapiens) (UniProt Q9UBF8); conditions: at 1 µM
[18] = target: Sphingosine kinase 1 (Homo sapiens) (UniProt Q9NYA1); conditions: at 0.1 µM;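 further: mean percent inhibition of SPHK1 activity, measured within the GSK PKIS screening panel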
Chain of Sphingosine kinase 1 (Homo sapiens) (Q9NYA1 whole entry): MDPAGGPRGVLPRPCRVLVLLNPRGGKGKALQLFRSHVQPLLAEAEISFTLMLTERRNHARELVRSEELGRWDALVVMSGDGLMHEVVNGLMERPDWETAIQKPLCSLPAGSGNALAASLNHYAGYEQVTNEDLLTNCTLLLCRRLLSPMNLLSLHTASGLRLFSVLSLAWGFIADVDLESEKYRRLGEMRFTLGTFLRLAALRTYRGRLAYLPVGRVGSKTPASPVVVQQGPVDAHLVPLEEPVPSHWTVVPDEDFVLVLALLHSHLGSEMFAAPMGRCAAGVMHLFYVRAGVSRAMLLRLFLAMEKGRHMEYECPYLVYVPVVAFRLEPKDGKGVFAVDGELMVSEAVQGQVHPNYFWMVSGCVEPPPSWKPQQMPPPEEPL

[19] = target: Mitogen-activated protein kinase 14 (Homo sapiens) (UniProt Q16539); conditions: at 0.1 µM
Chain of Mitogen-activated protein kinase 14 (Homo sapiens) (Q16539 whole entry): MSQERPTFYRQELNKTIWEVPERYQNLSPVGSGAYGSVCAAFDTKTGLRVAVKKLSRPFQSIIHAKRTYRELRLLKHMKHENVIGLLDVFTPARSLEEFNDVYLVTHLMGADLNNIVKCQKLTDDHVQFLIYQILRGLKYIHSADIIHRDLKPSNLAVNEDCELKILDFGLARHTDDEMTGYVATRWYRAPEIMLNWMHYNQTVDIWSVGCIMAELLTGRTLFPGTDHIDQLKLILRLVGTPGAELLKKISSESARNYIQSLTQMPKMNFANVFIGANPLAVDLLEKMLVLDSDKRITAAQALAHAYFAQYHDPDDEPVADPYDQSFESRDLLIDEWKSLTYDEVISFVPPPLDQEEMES

[20] = target: Mitogen-activated protein kinase 14 (Homo sapiens) (UniProt Q16539); conditions: at 1 µM

Chain of Mitogen-activated protein kinase 3 (Homo sapiens) (P27361 whole entry): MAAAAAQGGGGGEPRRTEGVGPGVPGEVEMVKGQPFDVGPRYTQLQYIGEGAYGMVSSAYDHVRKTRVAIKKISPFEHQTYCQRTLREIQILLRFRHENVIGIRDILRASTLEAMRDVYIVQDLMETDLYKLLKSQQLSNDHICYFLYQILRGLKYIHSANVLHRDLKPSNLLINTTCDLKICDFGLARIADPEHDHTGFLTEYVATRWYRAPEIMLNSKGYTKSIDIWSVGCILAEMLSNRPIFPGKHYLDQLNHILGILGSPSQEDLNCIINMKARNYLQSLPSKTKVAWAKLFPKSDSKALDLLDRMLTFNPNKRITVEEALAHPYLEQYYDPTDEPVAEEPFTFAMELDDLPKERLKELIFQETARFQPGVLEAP
Chain of SRSF protein kinase 3 (Homo sapiens) (Q9UPE1 whole entry): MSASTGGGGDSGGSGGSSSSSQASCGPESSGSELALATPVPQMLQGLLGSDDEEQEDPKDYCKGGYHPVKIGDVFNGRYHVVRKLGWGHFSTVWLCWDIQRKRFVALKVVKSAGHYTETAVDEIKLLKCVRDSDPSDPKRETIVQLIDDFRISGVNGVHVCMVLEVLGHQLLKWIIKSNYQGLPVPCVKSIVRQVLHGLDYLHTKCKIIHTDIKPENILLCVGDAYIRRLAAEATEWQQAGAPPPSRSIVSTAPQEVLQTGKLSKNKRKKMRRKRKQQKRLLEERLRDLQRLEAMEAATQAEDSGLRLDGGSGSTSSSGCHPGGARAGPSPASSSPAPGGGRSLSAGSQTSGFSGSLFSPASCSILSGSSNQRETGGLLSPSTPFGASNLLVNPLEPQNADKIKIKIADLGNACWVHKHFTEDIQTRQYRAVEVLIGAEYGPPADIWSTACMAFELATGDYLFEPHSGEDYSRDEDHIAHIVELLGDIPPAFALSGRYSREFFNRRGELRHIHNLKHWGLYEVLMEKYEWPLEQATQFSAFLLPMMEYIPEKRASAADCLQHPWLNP

SMILES | inhibition [1] [%] | inhibition [2] [%] | inhibition [3] [%] | inhibition [4] [%] | inhibition [5] [%] | inhibition [6] [%] | inhibition [7] [%] | inhibition [8] [%] | inhibition [9] [%] | inhibition [10] [%] | inhibition [11] [%] | inhibition [12] [%] | inhibition [13] [%] | inhibition [14] [%] | inhibition [15] [%] | inhibition [16] [%] | inhibition [17] [%] | inhibition [18] [%] | inhibition [19] [%] | inhibition [20] [%]
Cc1ccc(C(=O)NC2CCC2)cc1-c1ccc(C(=O)NCC2CC2)cc1 | 2.32 | -2.8 | -1.15 | 10.7 | 48.2 | 1.41 | 2.78 | 3.67 | 1.52 | -1.15 | -3.91 | 1.03 | 2.46 | 0.19 | 3.4 | -3.28 | 0.35 | 0.24 | – | –
C#Cc1cccc(Nc2ncnc3ccc(OCCCCNCCS(C)(=O)=O)cc23)c1 | 5.78 | -1.8 | -2.44 | 4.69 | 7.25 | 6.43 | 4.8 | 1.66 | 3.54 | -1.38 | -0.94 | 5 | 4.83 | 2.6 | 5.7 | -2.49 | -1.03 | 5.65 | 3.36 | 13.9
COc1cc(Nc2ncc3c(C)nc(-c4cccc(C(F)(F)F)c4)n3n2)cc(OC)c1OC | 7.25 | -0.69 | 3.15 | 3.99 | 8.89 | -0.83 | 1.78 | 0.21 | 1.38 | -1.06 | 1.6 | 1.32 | 0.9 | 1.18 | -1.04 | 7.16 | 1.45 | 2.98 | 1.25 | 6.99
COc1cc(N2CCN(C(C)C)CC2)ccc1Nc1nc(Nc2ccc(F)cc2C(=O)NC[C@@H](O)CO)c2cc[nH]c2n1 | 5.1 | -4.86 | 2.68 | 4.89 | 6.16 | -0.21 | 4.89 | -2.16 | 2.97 | -0.39 | 3.84 | 4.55 | 2.69 | 1.37 | 3.4 | -3.83 | -1.08 | 1.31 | 2.09 | 9.88
CCc1ccc(Oc2nccc(-c3c(-c4ccc(F)cc4)ncn3C3CCNCC3)n2)cc1 | 8.24 | 3.09 | 0.07 | – | – | – | – | – | – | -2.85 | -3.81 | 3.74 | 3.81 | 1.87 | 6.26 | 3.17 | 2.82 | 1.33 | – | –
Fc1ccc(-c2ncn(C3CCNCC3)c2-c2ccnc(Oc3ccc(Oc4ccccc4)cc3)n2)cc1 | 5.57 | 4.51 | -0.81 | – | – | – | – | – | – | -3.18 | -2.43 | 3.74 | 2.92 | -0.16 | 2.82 | -2.22 | 5.8 | 1.17 | – | –
CCc1nccc2c1nc(-c1nonc1N)n2CC | 1.77 | -1.38 | -1.65 | 2.18 | 1.56 | -1.2 | 1.58 | -1.3 | 3.91 | -2.2 | -4.41 | -0.95 | 1.38 | 1.47 | 4.23 | -3.69 | 1.82 | 0 | 3.67 | –
